Assay [1] in a line: Human pregnane X receptor (PXR) small molecule agonists, qHTS cell viability counter screen (AID 1346977). Note: nearly all actives have a fitted effect of over 50% in size. Note: potency is the fitted concentration of half-maximal effect. Summed up: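 Tox21 qHTS format; PXR-Luc HepG2, 2,000/well, charcoal-stripped FBS 5%. Cpd exposure 24hr. Read: CellTiter-Fluor fluorescence, multiplexed with luciferase.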
For orientation: In qHTS, concentration-response curves come from the screen itself.

A short description of assay [2]: Caspase-3/7 induction in HepG2 cells by small molecules, qHTS assay (AID 1346978). Note: nearly all actives have a fitted effect of over 15% in size. Note: potency is the fitted concentration of half-maximal effect. Summed up:
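Wild-type HepG2 cells, 2,000/well, settled 5 hr at 37 C and 5% CO2, then compound-treated for 17 hr; caspase-3/7 activity read by luminescent Caspase-Glo 3/7 after 30 min at room temperature.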

A short description of assay [3]: Caspase-3/7 induction in CHO-K1 cells by small molecules, qHTS cell viability counter screen (AID 1346979). Note: nearly all actives have a fitted effect of over 35% in size. Note: potency is the fitted concentration of half-maximal effect. Summed up: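 CellTiter-Fluor viability check, qHTS format: wild-type CHO-K1, 16hr compound treatment, 1hr reagent incubation, fluorescence read.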
The nature of assay [4]: Caspase-3/7 induction in CHO-K1 cells by small molecules, qHTS assay (AID 1346980). Note: nearly all actives have a fitted effect of over 15% in size. Note: potency is the fitted concentration of half-maximal effect. Summed up:
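Wild-type CHO-K1 cells exposed to compounds for 17hr at 37 C, 5% CO2. Caspase-3/7 activity then measured by Caspase-Glo 3/7 luminescence after 30min at room temperature.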

Assay [5] can be described thus: Caspase-3/7 induction in HepG2 cells by small molecules, qHTS cell viability counter screen (AID 1346981). Note: nearly all actives have a fitted effect of over 30% in size. Note: potency is the fitted concentration of half-maximal effect. Summed up:
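Counter screen for cytotoxicity: HepG2 exposed 16 hr to compounds, then CellTiter-Fluor viability signal (fluorescence, 1 hr reagent incubation).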

For assay [6], the target named is Nuclear receptor subfamily 1 group I member 2 (Homo sapiens) (UniProt O75469). As to the kind of experiment: Human pregnane X receptor (PXR) small molecule agonists, qHTS assay (AID 1346982). Note: nearly all actives have a fitted effect of over 35% in size. Note: potency is the fitted concentration of half-maximal effect. Summed up:
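Luminescence (ONE-Glo, 30 min RT) after 24 hr compound exposure of PXR-Luc HepG2 cells; cells rested 5 hr post-plating in 5% charcoal-stripped FBS medium.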

In assay [7] the target is Acetylcholinesterase (Homo sapiens) (UniProt P22303). As to the kind of experiment: Acetylcholinesterase (AChE) small molecule antagonists: colormetric cell-based qHTS assay (AID 1347395; calls by dose curve; note: nearly all actives have a fitted effect of over 30% in size; note: potency is the fitted concentration of half-maximal effect). Summed up:
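AChE inhibition read colorimetrically via DTNB–thiocholine in SH-SY5Y cells. Compound 30 min, substrate 90 min, both 37 C.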

The target is the same in assay [8]. Briefly: Acetylcholinesterase (AChE) small molecule antagonists: enzyme-based qHTS assay (AID 1347397; calls by dose curve; note: nearly all actives have a fitted effect of over 55% in size). Particulars: Potency: AChE enzyme activity inhibition; outcome: AChE enzyme activity inhibition. Summed up: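 Enzyme inhibition was scored from DTNB-detected thiocholine formed by recombinant human AChE acting on acetylthiocholine. The 30 min compound preincubation and 10 min substrate reaction were both run at room temperature, with DMSO as vehicle control.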

Assay [9] has the same target. As to the kind of experiment: Acetylcholinesterase (AChE) small molecule antagonists: fluorescence cell-based qHTS assay (AID 1347398; calls by dose curve; note: nearly all actives have a fitted effect of over 50% in size; note: potency is the fitted concentration of half-maximal effect). The note with it: Potency: AChE activity; outcome: AChE activity. Summed up:
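Endogenous acetylcholinesterase of SH-SY5Y neuroblastoma cells is measured in situ. After overnight attachment and 30 min compound exposure, cells receive acetylthiocholine and Thiolite Green; fluorescence is read after 40 min at room temperature.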

For assay [10] the target is unchanged. Briefly: Acetylcholinesterase (AChE) small molecule antagonists: enzyme-based qHTS assay with human liver microsomes (AID 1347399; calls by dose curve; note: nearly all actives have a fitted effect of over 60% in size). Particulars: Potency: qHTS inhibition; outcome: qHTS inhibition. Summed up: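 Recombinant human AChE (50 mU/mL in the enzyme mix) and human liver microsomes (0.25 mg/mL final) were preincubated with compound and NADPH (0.25 mg/mL final) for 30 min at 37 C. Acetylthiocholine/DTNB was then added; thiocholine was read colorimetrically after 10 min at room temperature.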

Assay [11] has as its target Cytochrome P450 2C19 (Homo sapiens) (UniProt P33261). As to the kind of experiment: Cytochrome P450 Family 2 Subfamily C Member 19 (CYP2C19) small molecule antagonists: luciferase reporter qHTS assay (AID 1671197). Note: nearly all actives have a fitted effect of over 65% in size. Note: potency is the fitted concentration of half-maximal effect. Summed up:
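Luminescent readout of CYP2C19 activity: luciferin product detected 20 min after adding detection reagent. Before that, compound and enzyme-substrate mix preincubated 10 min at room temperature; NADPH-regenerating system started a 1 h, 37C reaction. Ketoconazole as positive control.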
(In general: Reporter assays use an easily measured gene product as a stand-in for the process of interest.)

Assay [12] deals with Cytochrome P450 2C9 (Homo sapiens) (UniProt P11712). Briefly: Cytochrome P450 Family 2 Subfamily C Member 9 (CYP2C9) small molecule antagonists: luciferase reporter qHTS assay (AID 1671198). Note: nearly all actives have a fitted effect of over 50% in size. Note: potency is the fitted concentration of half-maximal effect. Summed up:
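P450-Glo proluciferin substrate with CYP2C9 enzyme; 10 min RT preincubation, then NADPH regeneration 1 h at 37C; luciferin detection reagent 20 min RT, luminescence in relative luminescence units.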

In assay [13] the target is Cytochrome P450 1A2 (Homo sapiens) (UniProt P05177). As to the kind of experiment: Cytochrome P450 Family 1 Subfamily A Member 2 (CYP1A2) small molecule antagonists: luciferase reporter qHTS assay (AID 1671199). Note: nearly all actives have a fitted effect of over 50% in size. Note: potency is the fitted concentration of half-maximal effect. Summed up:
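Signal from luciferin formed by CYP1A2 from a proluciferin substrate is read as luminescence, expressed in relative luminescence units. Compounds sit with enzyme 10 min, NADPH-driven reaction runs 1 h, all at room temperature.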

Assay [14] deals with Voltage-gated inwardly rectifying potassium channel KCNH2 (Homo sapiens) (UniProt Q12809). As to the kind of experiment: Human Ether-a-go-go-Related Gene (hERG) channel small molecule antagonists: fluorescence cell-based qHTS assay (AID 1671200). Note: nearly all actives have a fitted effect of over 50% in size. Note: potency is the fitted concentration of half-maximal effect. Summed up: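 Kinetic two-minute fluorescence traces, sampled at 1 s, were collected following thallium stimulus of U2OS cells (1000 per well) that had been cultured overnight at 37 C and loaded with FluxOR II.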
Voltage-gated inwardly rectifying potassium channel KCNH2 (Homo sapiens), sequence (Q12809 whole entry, looked up): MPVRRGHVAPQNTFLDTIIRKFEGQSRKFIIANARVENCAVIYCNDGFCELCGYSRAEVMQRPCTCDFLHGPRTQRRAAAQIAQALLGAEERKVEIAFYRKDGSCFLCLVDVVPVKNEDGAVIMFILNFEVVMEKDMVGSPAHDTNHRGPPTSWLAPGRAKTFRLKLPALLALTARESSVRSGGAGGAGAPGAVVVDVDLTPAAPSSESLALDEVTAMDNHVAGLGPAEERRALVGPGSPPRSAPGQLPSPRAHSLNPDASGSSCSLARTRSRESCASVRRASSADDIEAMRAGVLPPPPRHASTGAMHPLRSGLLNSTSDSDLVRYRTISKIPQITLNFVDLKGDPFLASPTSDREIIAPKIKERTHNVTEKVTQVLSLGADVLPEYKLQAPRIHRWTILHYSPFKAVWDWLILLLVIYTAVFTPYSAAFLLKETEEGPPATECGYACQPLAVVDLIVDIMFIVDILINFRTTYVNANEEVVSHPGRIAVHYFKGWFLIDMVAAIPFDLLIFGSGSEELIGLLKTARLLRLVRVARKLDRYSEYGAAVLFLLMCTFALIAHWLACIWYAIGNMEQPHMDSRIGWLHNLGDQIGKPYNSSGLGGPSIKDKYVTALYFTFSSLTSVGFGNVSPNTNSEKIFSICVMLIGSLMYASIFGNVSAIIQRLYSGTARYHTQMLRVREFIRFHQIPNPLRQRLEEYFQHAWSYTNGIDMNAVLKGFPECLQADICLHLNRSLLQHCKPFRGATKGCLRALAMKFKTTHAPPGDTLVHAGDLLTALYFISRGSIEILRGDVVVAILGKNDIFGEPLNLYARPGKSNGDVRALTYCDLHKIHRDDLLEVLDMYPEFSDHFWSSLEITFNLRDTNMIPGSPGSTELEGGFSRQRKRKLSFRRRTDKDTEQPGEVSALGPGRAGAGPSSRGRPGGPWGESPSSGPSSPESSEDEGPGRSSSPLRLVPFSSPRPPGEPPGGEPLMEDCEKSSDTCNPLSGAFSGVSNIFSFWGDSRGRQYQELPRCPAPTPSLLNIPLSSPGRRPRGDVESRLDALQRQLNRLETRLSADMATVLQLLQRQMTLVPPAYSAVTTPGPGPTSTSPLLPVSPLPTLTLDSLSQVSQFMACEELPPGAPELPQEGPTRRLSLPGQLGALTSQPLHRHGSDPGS

Assay [15] deals with Cytochrome P450 3A4 (Homo sapiens) (UniProt P08684). Briefly: Cytochrome P450 Family 3 Subfamily A Member 4 (CYP3A4) small molecule antagonists: luciferase reporter qHTS assay (AID 1671201). Summed up:
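Proluciferin-to-luciferin conversion by CYP3A4, NADPH-regenerated, 1 h RT; luminescence read as RLU. Ketoconazole as control.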

These results are taken from PubChem BioAssay (Tox21).

SMILES strings stand for the structures. Values joined by “and” are separate entries in the source; they are usually repeats but may differ in a detail not shown here. Equal values may be shown once. Inconclusive results are not listed. Some compounds were tested as several samples or in several runs, with calls that do not always agree. Active and inactive are the calls of the source. Unless noted, calls come from the whole dose curve; as a rule, active = well fitted curve in the direction sought with a large enough effect in the repeat runs; inconclusive = weak or mixed curves; inactive = no such curve, though single readings can be large; an effect the other way counts as inactive or inconclusive.

Cytochrome P450 2C9 (Homo sapiens), sequence (P11712 whole entry, looked up): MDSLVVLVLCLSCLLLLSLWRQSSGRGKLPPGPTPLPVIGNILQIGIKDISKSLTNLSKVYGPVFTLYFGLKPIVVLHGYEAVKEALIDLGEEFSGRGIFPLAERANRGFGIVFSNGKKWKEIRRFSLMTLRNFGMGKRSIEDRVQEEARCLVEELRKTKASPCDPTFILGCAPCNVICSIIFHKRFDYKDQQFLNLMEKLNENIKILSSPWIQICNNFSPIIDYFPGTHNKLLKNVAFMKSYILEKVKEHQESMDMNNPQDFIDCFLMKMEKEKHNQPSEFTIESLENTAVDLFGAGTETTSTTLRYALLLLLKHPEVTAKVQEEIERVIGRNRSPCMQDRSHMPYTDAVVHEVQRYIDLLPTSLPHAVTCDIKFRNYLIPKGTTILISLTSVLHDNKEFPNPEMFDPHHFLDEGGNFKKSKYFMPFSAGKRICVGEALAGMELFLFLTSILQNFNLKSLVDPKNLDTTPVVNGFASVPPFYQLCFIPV
Cytochrome P450 2C19 (Homo sapiens), sequence (P33261 whole entry, looked up): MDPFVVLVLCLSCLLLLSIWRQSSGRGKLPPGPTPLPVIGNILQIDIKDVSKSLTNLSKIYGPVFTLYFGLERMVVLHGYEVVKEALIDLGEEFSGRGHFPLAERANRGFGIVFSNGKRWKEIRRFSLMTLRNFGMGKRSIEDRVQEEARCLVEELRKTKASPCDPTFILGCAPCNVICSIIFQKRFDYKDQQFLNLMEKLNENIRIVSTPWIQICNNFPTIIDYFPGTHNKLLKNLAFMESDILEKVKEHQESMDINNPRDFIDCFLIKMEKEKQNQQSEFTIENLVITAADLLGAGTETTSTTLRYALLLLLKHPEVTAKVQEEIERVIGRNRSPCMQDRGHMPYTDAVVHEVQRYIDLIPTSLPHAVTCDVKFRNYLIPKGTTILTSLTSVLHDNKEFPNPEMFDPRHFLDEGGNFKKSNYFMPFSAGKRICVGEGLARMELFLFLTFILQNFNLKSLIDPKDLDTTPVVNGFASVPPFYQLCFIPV
Cytochrome P450 3A4 (Homo sapiens), sequence (P08684 whole entry, looked up): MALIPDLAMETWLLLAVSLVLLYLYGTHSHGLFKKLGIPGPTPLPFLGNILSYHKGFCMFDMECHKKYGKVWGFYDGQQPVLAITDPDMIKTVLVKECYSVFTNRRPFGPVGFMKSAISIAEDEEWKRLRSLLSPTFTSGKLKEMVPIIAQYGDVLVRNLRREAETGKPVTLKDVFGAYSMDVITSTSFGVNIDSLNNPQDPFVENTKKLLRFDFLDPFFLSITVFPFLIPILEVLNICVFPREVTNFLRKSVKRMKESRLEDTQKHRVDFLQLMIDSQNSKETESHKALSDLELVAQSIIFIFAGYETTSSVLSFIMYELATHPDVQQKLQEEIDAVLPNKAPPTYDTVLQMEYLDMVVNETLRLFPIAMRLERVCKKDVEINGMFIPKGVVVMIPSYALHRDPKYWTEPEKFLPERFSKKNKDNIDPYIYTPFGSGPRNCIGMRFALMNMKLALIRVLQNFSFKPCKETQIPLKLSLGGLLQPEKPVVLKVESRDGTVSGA
Acetylcholinesterase (Homo sapiens), sequence (P22303 whole entry, looked up): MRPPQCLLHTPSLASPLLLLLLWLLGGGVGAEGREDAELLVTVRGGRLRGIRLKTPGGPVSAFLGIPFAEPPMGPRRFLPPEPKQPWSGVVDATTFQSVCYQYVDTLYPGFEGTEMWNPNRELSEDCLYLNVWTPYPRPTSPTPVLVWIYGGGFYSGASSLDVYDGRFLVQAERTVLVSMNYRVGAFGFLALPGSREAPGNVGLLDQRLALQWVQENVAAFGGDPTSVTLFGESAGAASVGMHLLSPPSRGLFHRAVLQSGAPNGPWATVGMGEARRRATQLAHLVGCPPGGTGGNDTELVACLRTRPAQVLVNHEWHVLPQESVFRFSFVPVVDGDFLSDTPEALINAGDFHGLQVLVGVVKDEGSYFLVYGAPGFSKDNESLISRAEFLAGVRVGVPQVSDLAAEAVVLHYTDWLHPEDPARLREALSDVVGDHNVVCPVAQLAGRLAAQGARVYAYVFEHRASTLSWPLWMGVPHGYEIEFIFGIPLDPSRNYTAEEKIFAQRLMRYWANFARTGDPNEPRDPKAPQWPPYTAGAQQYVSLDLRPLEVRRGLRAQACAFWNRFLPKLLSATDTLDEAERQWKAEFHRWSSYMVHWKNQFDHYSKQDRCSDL
Nuclear receptor subfamily 1 group I member 2 (Homo sapiens), sequence (O75469 whole entry, looked up): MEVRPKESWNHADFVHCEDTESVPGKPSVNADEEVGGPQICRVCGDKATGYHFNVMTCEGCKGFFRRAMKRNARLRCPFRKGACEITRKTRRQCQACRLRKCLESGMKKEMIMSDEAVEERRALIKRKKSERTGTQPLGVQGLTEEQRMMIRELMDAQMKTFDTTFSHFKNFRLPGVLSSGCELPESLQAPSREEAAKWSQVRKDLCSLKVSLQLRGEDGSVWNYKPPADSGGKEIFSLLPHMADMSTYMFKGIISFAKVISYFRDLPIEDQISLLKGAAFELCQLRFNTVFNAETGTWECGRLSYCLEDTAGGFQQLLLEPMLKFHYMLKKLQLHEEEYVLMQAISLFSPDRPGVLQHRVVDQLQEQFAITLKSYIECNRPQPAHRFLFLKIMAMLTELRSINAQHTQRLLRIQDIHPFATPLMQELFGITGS
Cytochrome P450 1A2 (Homo sapiens), sequence (P05177 whole entry, looked up): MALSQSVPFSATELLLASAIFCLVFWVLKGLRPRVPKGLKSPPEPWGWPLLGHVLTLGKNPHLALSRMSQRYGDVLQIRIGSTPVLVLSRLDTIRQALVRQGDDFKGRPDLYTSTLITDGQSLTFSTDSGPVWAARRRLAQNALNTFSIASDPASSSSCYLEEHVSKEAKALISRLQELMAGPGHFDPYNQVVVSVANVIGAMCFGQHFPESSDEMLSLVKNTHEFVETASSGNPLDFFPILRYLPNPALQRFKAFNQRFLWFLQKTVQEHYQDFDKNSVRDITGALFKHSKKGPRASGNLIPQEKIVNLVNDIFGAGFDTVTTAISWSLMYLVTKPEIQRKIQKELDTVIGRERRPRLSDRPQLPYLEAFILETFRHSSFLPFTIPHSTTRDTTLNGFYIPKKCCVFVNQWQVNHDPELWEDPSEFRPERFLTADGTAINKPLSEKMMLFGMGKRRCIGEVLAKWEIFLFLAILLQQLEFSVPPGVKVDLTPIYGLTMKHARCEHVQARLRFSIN

As for `CCOP(=S)(OCC)SCSc1cc(Cl)ccc1Cl`, the Potency result in assay [1], in assay [2], in [3], in assay [4], in [5] and in assay [6] was “inactive” each time. Moreover, the Potency result in assay [7], in [8], in assay [9], in [10], in [11] and in assay [12] was “inactive” each time. The Potency result in assay [13], in assay [14] and in assay [15] was “inactive” each time.

With `O=C(O)C(Cl)(Cl)Br`, the Potency entry in [1], in assay [2], in assay [3], in [4], in [5] and in assay [6] was “inactive” each time. Further, the Potency result in [7], in assay [8], in [9], in [10], in assay [11] and in assay [12] was “inactive” throughout. Moreover, the Potency result in assay [13], in [14] and in assay [15] was “inactive” each time.

For `CCC1(C2=NCCN2)Cc2ccccc2O1` (stereo not given), the Potency result in [1], in assay [2], in assay [3], in assay [4], in assay [5] and in assay [6] was “inactive” in each case. The Potency entry in assay [8], in assay [9], in [10], in assay [11], in assay [12] and in assay [13] was “inactive” each time. Besides, the Potency entry in assay [14] and in [15] was “inactive” throughout.

With `O=C(O)c1cc(I)cc(I)c1I`, the Potency entry in [1], in assay [2], in assay [3], in assay [4], in assay [5] and in assay [6] was “inactive” in each case. Further, the Potency result in [7], in assay [8], in assay [9], in assay [10], in assay [14] and in [15] was “inactive” throughout. Besides, in assay [12], the Potency was 13.6 µM (active).

For `CON(C)C(=O)Nc1ccc(Cl)cc1`, the Potency result in assay [1], in assay [2], in assay [3], in [4], in assay [5] and in [7] was “inactive” in each case. Besides, the Potency result in assay [8], in [9], in assay [10], in [14] and in assay [15] was “inactive” each time. For the same compound, the values for the Potency in [6], in [11] and in assay [13] were 48.6 µM (active), 39.9 µM (active) and 7.1 µM (active), respectively.

For `Nc1cc(Cl)cc(C(=O)O)c1Cl`, the Potency entry in [1], in [2], in assay [3], in assay [4], in assay [5] and in assay [6] was “inactive” in each case. Besides, the Potency result in assay [8], in assay [9], in assay [10], in [11], in assay [14] and in assay [15] was “inactive” throughout.

Consider `CN1CC[C@]23c4c5ccc(O)c4O[C@H]2[C@@H](O)C=C[C@H]3[C@H]1C5`, for which the Potency result in assay [1], in [2], in assay [3], in [4], in assay [5] and in [6] was “inactive” in each case. In assay [8], the Potency entry was “inactive”.

For `CC(C)(C)CC(C)(C)c1ccc(O)cc1`, the Potency in assay [1] is 54.5 µM (active); in [2], 51.4 µM (active); in assay [3] it was 50 µM (active); in assay [4] it was 51.4 µM (active); in assay [5], 61.1 µM (active); in assay [6] it was 19.3 µM (active) and inactive. Further, the Potency in assay [7] was 39.9 µM (active) and inactive; in assay [9] it was 31.7 µM (active) and inactive; in [12], 22.4 µM (active) and 15.5 µM (active); in [13] it was 37.3 µM (active); in assay [14], 40 µM (active). Further, the Potency result in [8], in assay [10], in assay [11] and in assay [15] was “inactive” each time.
